Data published in PubChem BioAssay (NCATS).
“And” between values parts separate entries of the source, which are not always exact repeats. Identical values can stand only once. Records with an inconclusive call do not appear. The source made the active and inactive calls. Unless noted, the call rests on the fitted dose curve; in most records, active means well fitted curve in the direction sought with a large enough effect; inconclusive means small, poorly fitted or top-dose-only effect, or another doubt; inactive means no such curve, though single readings can be large; an effect the other way counts as inactive or inconclusive. Numbered stars: 1 amine (or outer) side, 2 acyl side, 3 side chain; on linkers, the order of the positions; unused ones are H or OH. Bridge positions count the residues as written; N and C are the ends. Square brackets hold non-standard residues; d marks the D form. Peptide text beside a SMILES is read from it. I, II: the chains in the order shown. Actinocin(9to1) = Cc1c2oc3c(C)ccc(C(=O)[*:1])c3nc-2c(C(=O)[*:2])c(N)c1=O; NMeV = CN[C@H](C(=O)O)C(C)C; Sar = CNCC(=O)O

Key:
[1] = Cell Viability - LYMP2-006 (AID 978);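 further: cells exposed to compound for 24 hours; nearly all actives have a fitted effect of over 60% in size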; further: potency means the concentration at half of the fitted maximal effect
Summary of the method: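 In this cytotoxicity screen, the human lymphoblastoid line grew in complete medium with test compounds for 24 hr at 37 C. Cellular ATP served as the viability signal.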

[2] = Cell Viability - LYMP2-007 (AID 979);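 further: cells exposed to compound for 24 h before reading; nearly all actives have a fitted effect of over 60% in size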; further: potency means the concentration at half of the fitted maximal effect
Summary of the method: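 qHTS cytotoxicity: 2500 cells/well, 5 hr 37 C settle, compound 24 hr 37 C, CellTiter-Glo 30 min RT, luminescence. Decrease in ATP = toxicity. AC50 by standard Hill equation; tetraoctylammonium bromide positive control.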

[3] = Cell Viability - LYMP2-008 (AID 980); further: nearly all actives have a fitted effect of over 60% in size; further: potency means the concentration at half of the fitted maximal effect
Summary of the method: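 Luminescent ATP read-out (CellTiter-Glo, 30 min RT) after 24 hr compound exposure at 37 C of human lymphoblastoid cells in complete medium. Decrease in ATP taken as cytotoxicity; AC50 derived by standard Hill fit of qHTS concentration-response data.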

[4] = Cell Viability - LYMP2-010 (AID 981);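 further: cells exposed to compound for 24 hours at 37 °C; nearly all actives have a fitted effect of over 55% in size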; further: potency means the concentration at half of the fitted maximal effect
Summary of the method: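 qHTS cytotoxicity, 1536-well: 2500 cells/well, 5 hr settle, 24 hr compound at 37 C, CellTiter-Glo 30 min RT, luminescence read. Decrease in ATP = toxicity; AC50 via standard Hill equation. Positive control tetraoctylammonium bromide.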

[5] = Cell Viability - LYMP2-012 (AID 982);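 further: cellular ATP by luciferase luminescence where a drop means cytotoxicity; cells exposed to compound for one day before reading; nearly all actives have a fitted effect of over 55% in size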; further: potency means the concentration at half of the fitted maximal effect
[6] = Cell Viability - LYMP2-014 (AID 983); further: nearly all actives have a fitted effect of over 50% in size; further: potency means the concentration at half of the fitted maximal effect
Summary of the method: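 2500 cells/well, 5 hr 37 C; cpd 24 hr 37 C, complete medium; CellTiter-Glo 30 min RT, luminescence; ATP loss = toxicity; AC50 via Hill eqn; tetraoctylammonium bromide positive control.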

[7] = Cell Viability - LYMP2-016 (AID 984);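 further: cells exposed to compound for 24 hours at 37 °C; nearly all actives have a fitted effect of over 55% in size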; further: potency means the concentration at half of the fitted maximal effect
Summary of the method: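 Concentration-dependent ATP depletion measured in LYMP2-016 lymphoblastoid cells, 24 h, 37 C; luciferase-based luminescent detection; Hill-equation AC50.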

[8] = Cell Viability - LYMP2-018 (AID 985); further: nearly all actives have a fitted effect of over 50% in size; further: potency means the concentration at half of the fitted maximal effect
Summary of the method: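 2500 cells/well; 5 hr 37 C; cmpd 24 hr 37 C, complete medium; CellTiter-Glo 30 min RT; luminescence. Tetraoctylammonium bromide positive control. AC50 via Hill fit.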

[9] = Cell Viability - LYMP2-022 (AID 987); further: nearly all actives have a fitted effect of over 55% in size; further: potency means the concentration at half of the fitted maximal effect
Summary of the method: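 Luminescent ATP read-out (CellTiter-Glo, 30 min, RT) after 24 hr, 37 C compound exposure of 2500 human lymphoblastoid cells/well in complete medium. Cytotoxicity taken as concentration-dependent ATP loss; AC50 from standard Hill equation.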

[10] = Cell Viability - LYMP2-024 (AID 988); further: nearly all actives have a fitted effect of over 60% in size; further: potency means the concentration at half of the fitted maximal effect
Summary of the method: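 ATP-based luminescence (CellTiter-Glo, 30 min RT) after 24 h compound exposure at 37 C of 2500 lymphoblastoid cells/well; decrease in ATP taken as cytotoxicity. qHTS concentration-response fitted to standard Hill equation for AC50.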

[11] = Cell Viability - LYMP1-002 - Assay at 24 hr (AID 993); further: potency means the concentration at half of the fitted maximal effect
Summary of the method: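 CellTiter-Glo luminescence (intracellular ATP) after 24 h compound exposure, 37 C, in LYMP1-002 human lymphoblastoid cells; decreased ATP taken as cytotoxicity. AC50 from standard Hill fit of concentration-response curves.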

[12] = Cell Viability - LYMP1-002 - Assay at 40 hr (AID 994); further: nearly all actives have a fitted effect of over 60% in size; further: potency means the concentration at half of the fitted maximal effect
Summary of the method: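 qHTS cytotoxicity; 2500 cells/well, 5 hr 37 C settle, compound 40 hr 37 C. CellTiter-Glo, 30 min RT, luminescence (ATP). Concentration-response, Hill fit → AC50. Pos. ctrl tetraoctylammonium bromide.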

[13] = qHTS Assay for Lipid Storage Modulators (AID 1519; calls by dose curve; on activity change, negative = inhibition: on the % scale 0 is the no-effect control and ±100 the full control effect); settings: Drosophila S3 cells, BODIPY lipid droplet/cell ratio, laser cytometry, cells loaded with oleic acid
Summary of the method: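 Cells seeded at 5,000 per well were treated with compounds over a concentration series and loaded with oleic acid (400 uM, as added). Lipid droplet fluorescence (488 nm excitation, 500-530 nm channel) was read by laser-scanning cytometry and normalized to 20 uM Triacsin C.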

[14] = target: Alpha-galactosidase A (Homo sapiens) (UniProt P06280); assay: Counterscreen for Glucocerebrosidase Inhibitors: qHTS Assay for Human alpha-Galactosidase at pH 4.5 (AID 992); further: 0% is about no effect
Summary of the method: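 Citrate buffer pH 4.5, Tween-20 0.005%. Enzyme 2 nM, substrate 80 uM, 20 min RT. Stop pH 10. Fluorescence Ex 365/Em 440. AC50 by Hill fit.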

[15] = target: alpha-glucosidase (Oryza sativa, rice) (UniProt Q653V4); assay: Counterscreen for Glucocerebrosidase Inhibitors: qHTS Assay for Rice alpha-Glucosidase at pH 5.0 (AID 997);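 further: 0% = full activity with enzyme and -100% = basal without enzyme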
Summary of the method: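 Endpoint fluorogenic assay at pH 5.0: compounds (0.7 nM to 77 uM) titrated against 4 nM rice enzyme and 400 uM 4-MU-alpha-glucoside for 20 min at room temperature; NaOH/glycine stop, read ex 365/em 440 nm, Hill-fitted AC50.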

[16] = target: DNA repair nuclease/redox regulator APEX1 (Homo sapiens) (UniProt P27695); assay: qHTS Validation Assay for Inhibitors of the Human Apurinic/apyrimidinic Endonuclease 1 (APE1) (AID 1705;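 further: TAMRA fluorescence gain over two minutes as APE1 cuts a quenched THF abasic duplex; on the % scale 0 is the no-effect control and ±100 the full control effect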)
Summary of the method: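 Substrate: 50 nM final fluorophore/quencher THF-abasic duplex. Enzyme preincubated with compounds 15 min, RT. Progress derived from fluorescence difference, third minus first kinetic read.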

[17] = Counterscreen for APE1 Inhibitors: Fluorescent Dye Displacement Validation Assay (AID 1707);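 further: plate controls were ThO with dsDNA and no compound for no effect and ThO without dsDNA for full effect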
Summary of the method: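 Signal: ThO fluorescence (ex 480 nm/em 540 nm) on binding 50 nM dsDNA; displacement by test compound reduces it. Conditions: 250 nM dye, 50 mM Tris-HCl pH7.5, 2 mM MgCl2, 50mM NaCl, 0.01% Tween-20.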

[18] = qHTS for differential inhibitors of proliferation of Plasmodium falciparum line 7G8 (AID 1815);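 further: parasite growth measured after three days of incubation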; further: potency means the concentration at half of the fitted maximal effect;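 on activity change, negative = inhibition: plate controls were vehicle wells for no effect and reference inhibitor wells for full effect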
[19] = target: Endonuclease 4 (Escherichia coli (strain K12)) (UniProt P0A6C1); assay: Counterscreen for APE1 Inhibitors: qHTS Validation Assay for Inhibitors of Endonuclease IV (AID 1708); further: on the % scale 0 is the no-effect control and ±100 the full control effect
Summary of the method: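 The reaction buffer contained 50 mM Tris-HCl pH 7.5, 50 mM NaCl, 2 mM MgCl2, 1 mM DTT and 0.01% Tween-20. Incision of a 50 nM fluorophore/quencher THF substrate by 2 nM enzyme was measured kinetically.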

[20] = measured here: cell count channel max response
[21] = measured here: lipid channel max response

Sequence of DNA repair nuclease/redox regulator APEX1 (Homo sapiens) (P27695 whole entry, looked up): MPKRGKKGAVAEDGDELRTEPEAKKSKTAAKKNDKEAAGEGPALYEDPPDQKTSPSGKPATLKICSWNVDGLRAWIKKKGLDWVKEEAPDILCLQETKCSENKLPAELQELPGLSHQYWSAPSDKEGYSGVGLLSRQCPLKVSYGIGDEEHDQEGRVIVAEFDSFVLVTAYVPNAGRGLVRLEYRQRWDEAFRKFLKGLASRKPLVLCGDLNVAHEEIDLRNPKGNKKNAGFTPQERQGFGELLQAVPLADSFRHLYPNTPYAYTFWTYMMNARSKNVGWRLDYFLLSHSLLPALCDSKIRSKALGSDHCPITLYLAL
Sequence of Alpha-galactosidase A (Homo sapiens) (P06280 whole entry, looked up): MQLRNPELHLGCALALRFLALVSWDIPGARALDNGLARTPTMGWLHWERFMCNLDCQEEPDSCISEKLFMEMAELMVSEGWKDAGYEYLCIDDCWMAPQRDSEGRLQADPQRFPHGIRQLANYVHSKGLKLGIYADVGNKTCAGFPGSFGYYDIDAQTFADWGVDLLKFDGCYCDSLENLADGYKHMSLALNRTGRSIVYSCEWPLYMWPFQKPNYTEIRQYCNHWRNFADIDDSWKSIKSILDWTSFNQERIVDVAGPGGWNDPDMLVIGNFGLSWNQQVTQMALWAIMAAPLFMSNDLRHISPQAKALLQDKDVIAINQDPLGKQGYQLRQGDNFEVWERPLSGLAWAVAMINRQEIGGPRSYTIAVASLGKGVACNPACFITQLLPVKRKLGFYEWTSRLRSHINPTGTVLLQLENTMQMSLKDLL

O=c1ccc2ccccc2o1
inactive: Potency [1] | Potency [2] | Potency [3] | Potency [4] | Potency [5] | Potency [6] | Potency [7] | Potency [8] | Potency [9] | Potency [10] | Potency [11] | Potency [12]

Cc1c2oc3c(C)ccc(C(=O)N[C@@H]4C(=O)N[C@H](C(C)C)C(=O)N5CCC[C@H]5C(=O)N(C)CC(=O)N(C)[C@@H](C(C)C)C(=O)O[C@@H]4C)c3nc-2c(C(=O)N[C@@H]2C(=O)N[C@H](C(C)C)C(=O)N3CCC[C@H]3C(=O)N(C)CC(=O)N(C)[C@@H](C(C)C)C(=O)O[C@@H]2C)c(N)c1=O (I: T[dV]P[Sar][NMeV] / II: T[dV]P[Sar][NMeV]; ester I:1-I:C, II:1-II:C; linker I:N-II:N via Actinocin(9to1))
active: Potency [9] 0.0126 µM | Potency [10] 0.004 µM | Potency [11] 0.0079 µM | Potency [12] 0.0032 µM

Nc1ccc(C(=O)O)cc1
22.6%: max response [13, 21]
inactive: Potency [1] | Potency [2] | Potency [3] | Potency [4] | Potency [5] | Potency [6] | Potency [7] | Potency [8] | Potency [9] | Potency [10] | Potency [11] | Potency [12] | activity change, negative = inhibition ([13]; at 57.5 µM (top of the series)) 6.97%
13.3%: max response [13, 20]

Oc1ccc(O)cc1
3.88% and -20.5%: max response [13, 20]
active: Potency [3] 50.1 µM | Potency [4] 39.8 µM | Potency [5] 50.1 µM | Potency [9] 39.8 µM | Potency [10] 50.1 µM | Potency [11] 39.8 µM | Potency [18] 8.91 µM
inactive: Potency [6] | Potency [7] | outcome [14] | outcome [15] | activity change, negative = inhibition ([13]; at 57.5 µM (top of the series)) -1.63% and -0.961% | Potency [16] | outcome [17]
3.65% and -23.9%: max response [13, 21]

CN1[C@@H]2CC[C@H]1CC(OC(=O)c1c[nH]c3ccccc13)C2 (stereo partly drawn)
inactive: outcome [14] | outcome [15]

CN(C)/N=N/c1nc[nH]c1C(N)=O
10%: max response [13, 20]
19.3%: max response [13, 21]
inactive: Potency [1] | Potency [2] | Potency [3] | Potency [4] | Potency [5] | Potency [6] | Potency [7] | Potency [8] | Potency [9] | Potency [10] | Potency [11] | Potency [12] | activity change, negative = inhibition ([13]; at 57.5 µM (top of the series)) 6.55%

C[C@]12CC[C@@H]3c4ccc(O)cc4CC[C@H]3[C@@H]1CC[C@@H]2O
inactive: Potency [1] | Potency [2] | Potency [3] | Potency [4] | Potency [5] | Potency [6] | Potency [7] | Potency [9] | Potency [10] | outcome [14] | Potency [11] | Potency [12] | outcome [15] | Potency [16] | outcome [17] | outcome [19] | Potency [18]

NC(=NCCCCCCN=C(N)/N=C(\N)Nc1ccc(Cl)cc1)/N=C(\N)Nc1ccc(Cl)cc1
active: Potency [1] 39.8 µM | Potency [2] 39.8 µM | Potency [3] 39.8 µM | Potency [4] 39.8 µM | Potency [5] 39.8 µM | Potency [6] 39.8 µM | Potency [7] 50.1 µM | Potency [8] 39.8 µM | Potency [9] 39.8 µM | Potency [10] 39.8 µM | Potency [11] 39.8 µM | Potency [12] 39.8 µM

CCCCCCc1ccc(O)cc1O
inactive: Potency [1] | Potency [2] | Potency [3] | Potency [4] | Potency [5] | Potency [6] | Potency [7] | Potency [8] | Potency [9] | Potency [10] | Potency [11] | Potency [12]

C=CCc1ccc(O)c(OC)c1
19.8% and 9.66%: max response [13, 20]
40.9% and 11.8%: max response [13, 21]
inactive: Potency [1] | Potency [2] | Potency [3] | Potency [4] | Potency [5] | Potency [6] | Potency [7] | Potency [8] | Potency [9] | Potency [10] | Potency [11] | Potency [12] | activity change, negative = inhibition ([13]; at 57.5 µM (top of the series)) 13.1% and 1.99%

Oc1c(I)cc(Cl)c2cccnc12
-24.9% and -6.72%: max response [13, 21]
active: Potency [4] 50.1 µM | Potency [12] 50.1 µM
-21.6% and -13.1%: max response [13, 20]
inactive: activity change, negative = inhibition ([13]; at 25.7 µM (top of the series)) -3.26% | activity change, negative = inhibition ([13]; at 57.5 µM (top of the series)) 2.97%

Oc1cc(O)c2c(c1)O[C@H](c1ccc(O)c(O)c1)[C@H](O)C2
inactive: outcome [14] | outcome [15]

CN=C(NC#N)Nc1ccc(C2=NNC(=O)CC2C)cc1 (stereo not drawn)
17.1%: max response [13, 21]
14.7%: max response [13, 20]
inactive: activity change, negative = inhibition ([13]; at 57.5 µM (top of the series)) 2.25% | Potency [16] | outcome [17] | outcome [19]

CCCC1O[C@@H]2C[C@H]3[C@@H]4CCC5=CC(=O)C=C[C@]5(C)[C@H]4[C@@H](O)C[C@]3(C)[C@]2(C(=O)CO)O1 (stereo partly drawn)
inactive: outcome [14] | outcome [15]

Oc1ccc(Cl)cc1Sc1cc(Cl)ccc1O
inactive: Potency [11]

COc1cc(-c2ccc(=O)[nH]n2)ccc1OC(F)F
inactive: outcome [14] | outcome [15] | Potency [16] | outcome [17] | outcome [19] | Potency [18]
